The assay relates to VDR:RXRa (NR concentration 270 nM, RXRa partner concentration 90 nM). In words: PBM binding z-score (relative to random genomic background probes); higher = stronger binding; sequences stand for … in GC…GCGATTGACAGCGTAGAATGAAGG
As to the method: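 Protein-binding microarray (Agilent 4x180K custom design, double-stranded 60-nt probes: 5' GC cap, 34-nt variable region, 24-nt constant primer region; full probe sequence given). Purified or IVT nuclear receptor:RXRα heterodimers (3:1 NR:RXRα, mostly 270:90 nM) or homodimers were incubated for 1 h in PBS with 2% milk and no ligand, then detected with Alexa488 antibodies. Fluorescence from o1-orientation probes (~5 replicates averaged) was converted to z-scores against 500 random hg19 background probes. Variable regions are seed direct-repeat (DR0–DR5) sites, all their single-nucleotide variants and half-site ablations.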
Regarding CGTCCAAGGTCATAGGAGGTCAGCGAAGACAGAT, the PBM binding z-score came out at 6.6.

Sequence TCTAGCAGGCCCGAGGGTCACTCAAGAGGTACGG came in with a PBM binding z-score of 1.14.

For AGAACGAGGGCAATGAGTTGATAACACGGGTGGC, the PBM binding z-score was determined as 5.15.

The sequence CCTATTAGTTGACCATAGGGGCAACCGAAGCTCG gave a PBM binding z-score of 0.497.

Turning to TCTGCTAGGTCAGTTGATCAGCTAACGAGCTGCC, the PBM binding z-score was 0.135.

Turning to ATATGTAGTTTACATCCGGGTCATTCAGGCTATG, the PBM binding z-score was 3.49.

ATCGAAAGGTCGAAGGTTAGTATACCCACCCGAA registered a PBM binding z-score of 3.14.

In the case of CCGACTGGGGCAGGGTTACCATAACGCACAGCCA, the PBM binding z-score was determined as 0.216.

In turn, TAGCTTAGGTCATTGGGCCAGTATAGTACGCATC gave a PBM binding z-score of 2.4.

In turn, CTCGAGAGGTCGTGCTCAGGTGAGTATACCAAAC returned a PBM binding z-score of 3.37.

With ACTAGCAGGCCAAGGGTCAATCAAGATTAGTCCG, the PBM binding z-score is 2.66.

Regarding CAAACTAGGTCACAGAGGTCAAATTCCGTGCGTA, the PBM binding z-score was determined as 8.11.

In the case of TCTGCTAGGTTAGTTGGTCAGCTAACGAGCTGCC, the PBM binding z-score was -0.449.

Consider CCTACTGGGCCATTCAGAGGTGATTGATCATATG, for which the PBM binding z-score is -0.104.

The sequence ATATGTAGGTTATCGGGTCTTTCAGTTTGCGCAT registered a PBM binding z-score of 3.12.

Regarding TCATATAGGTAAATGCTAGTTGAAAGTCCGATCT, the PBM binding z-score came to 1.07.

Sequence TCAGACATGTGAAGGTAACTCAGGTACGCAGTCG came in with a PBM binding z-score of 0.627.

Consider CTACCAAGGTGAACAAGGGCGTTGATTACTATTC, for which the PBM binding z-score was 4.73.

As to CCTACTGGGCCATCAGGTCATTGCTATCAACGTT, the PBM binding z-score was 1.71.

GCTATTAGTTGAAAGGGCAACCGTATGATTCTCG came in with a PBM binding z-score of 0.653.

As for GCTTACGGGTCTAAGGTTATAGCATGAATAGAAT, the PBM binding z-score is 1.01.

TTTCCAAGGTGAGCTGAGGTCGTTGATCCAACTC yielded a PBM binding z-score of 4.12.

For CCTACTGCGCCAAGGTCATTGATCAGTCAAAGCA, the PBM binding z-score worked out at 3.65.

TCTATTAGTTGAAGTGCAACCGACGAGTCCGTTT registered a PBM binding z-score of 1.22.

Sequence TCTAGTAGATCAACAGGAGGTTAAGAAAGATCGA came in with a PBM binding z-score of 0.713.

As for CAAACTAGGTCAGAACAGGACAGTGAAGGATGAT, the PBM binding z-score stood at 0.899.

Take CAAACTAGGTCACCGGAAGGTCAATGTCCGCATG: the PBM binding z-score was 5.36.

Consider TATACAGGGTCAAAGGCCAGCGTACGAATGTCGA, for which the PBM binding z-score was 4.73.

For AGAATGATGTTATACGTAGATCAGGGAAGAAAGT, the PBM binding z-score was -0.209.

In the case of TCTGCTAGGTCAGTTGGTCAGCCAACGAGCTGCC, the PBM binding z-score was -0.0135.

Sequence GTACCAAGGTGAATAGGTCGTGGATGAGTAGGCG had a PBM binding z-score of 0.918.

On to TCTCGGAGGACACGAAGGTCAGAACTTTCCAGAG, for which the PBM binding z-score was 2.18.

The sequence TAGCCTAGGTCAGATCGGGCCAGAATACGCTATA came in with a PBM binding z-score of 0.522.

As to CCTACTGGGCCAAGGTTATTGATCAGTCAAAGCA, the PBM binding z-score is -0.0867.

Turning to ATATGTAGCTTATCGGGTCATTCAGTTTGCGCAT, the PBM binding z-score amounted to 4.71.

With TTACCAAGGTGAGCTGAGGTCGTTGAACCAACTC, the PBM binding z-score came to 4.25.

Take ATATGTAGGTTAAGGGTCACTCAGGTTGGTTCGC: the PBM binding z-score stood at 5.43.

Sequence AGAATGAGGTTATTAATATCAGGGAATTGCGGTC returned a PBM binding z-score of 1.27.

The sequence TCTTGTAGATCAAAGGTAAAGAAAGCCGAAGCCT came in with a PBM binding z-score of 0.385.

Take TCTTGTAGATCTACAGGAGGTTAAGAAAGATCGA: the PBM binding z-score is 0.41.

These data come from the supplement of paper PMC6555819.
